Bioassay records as filed in PubChem BioAssay.
Mtb BioA inh: BioA (M. tuberculosis) enzyme inhibition; hit rate 0.096% among 360,000; inhibition, % at 9.99 µM; purified M. tuberculosis BioA enzyme, plate reader; in the data active means inhibition above about 40%
Mtb FBA inh: inhibits M. tuberculosis FBA enzyme. P9WQA3. purified M. tuberculosis FBA, fluorescence read-out. inhibition, % at 1 µM. hit rate 2.3% among 360,000; in the data active means inhibition above about 27%;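 further: 0% = vehicle and 100% = reference inhibitor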
Target sequence (P9WQA3 whole entry, looked up): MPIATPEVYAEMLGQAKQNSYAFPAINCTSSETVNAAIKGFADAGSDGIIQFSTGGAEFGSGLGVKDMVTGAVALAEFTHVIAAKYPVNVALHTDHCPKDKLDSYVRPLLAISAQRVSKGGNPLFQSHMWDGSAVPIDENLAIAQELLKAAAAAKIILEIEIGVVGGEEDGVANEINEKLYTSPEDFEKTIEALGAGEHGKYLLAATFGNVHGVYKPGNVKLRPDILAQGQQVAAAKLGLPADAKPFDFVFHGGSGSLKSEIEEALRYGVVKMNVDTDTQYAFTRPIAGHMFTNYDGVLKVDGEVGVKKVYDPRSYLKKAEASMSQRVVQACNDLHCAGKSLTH
GDH-TPI counter: inhibits GDH-TPI coupling enzymes, artifact for Mtb FBA screen. GDH-TPI coupled enzyme counterscreen, NADH absorbance. hit rate 1.2% among 360,000. inhibition, % at 4.8 µM; in the data active means inhibition above about 30%;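 further: 0% = DMSO wells and 100% = wells lacking the enzyme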
Mtb hypoxia rep: inhibitors of hypoxia-regulated fluorescent reporter in Mycobacterium tuberculosis. hit rate 0.1% among 300,000. M. tuberculosis hypoxia-regulated fluorescent reporter, fluorescence. fluorescence inhibition, % (concentration not given with the values). AID 1159583; in the data active means fluorescence inhibition mostly above about 23%, no sharp cut-off; inactive means mostly below about 17%
FadD28 binding: M. tuberculosis FadD28 bisubstrate binding inhibition | FadD28 bisubstrate probe binding, fluorescence polarization | inhibition, % at 12.5 µM | hit rate 0.22% among 360,000; in the data active means inhibition above about 8.5%, passing the limit was not always enough
The depositor's hits bear a star; / = no result shown; + = active, no number. In the library only some 2.9% were active in any assay of this set; here they are far more common.

SMILES	Mtb BioA inh	Mtb FBA inh	GDH-TPI counter	Mtb hypoxia rep	FadD28 binding
NC(=NN=Cc1cccc([N+](=O)[O-])c1)c1nonc1N	/	/	/	-6	/
COc1ccc(CCn2c(-c3ccccc3)nc3c(c(=O)c4ccccc4n3C)c2=O)cc1	/	/	/	-3	/
CC(=O)Nc1ccc2c(c1)C(=O)N(C)[C@H]1CC[C@H](CC(=O)NC3CCCCC3)O[C@H]1CO2	-2	/	/	/	/
COc1cc(/C=C2\S/C(=N/S(=O)(=O)Cc3ccccc3)NC2=O)c([N+](=O)[O-])cc1OC	0	-4	33*	-1	3
Nc1nc(N)c(N=O)c(OCC2CCCCC2)n1	-3	1	34*	4	0
O=C(N[C@@H]1CC[C@@H](CCNS(=O)(=O)c2ccccc2Cl)O[C@H]1CO)c1ccccc1	3	/	/	/	/
COc1cc(OC)c(/C=N/NC(N)=S)cc1Br	/	-1	35*	/	1
Cc1cc(NS(=O)(=O)c2ccc(NC(=O)c3cnc4sccn4c3=O)cc2)nc(C)n1	-1	2	20	7	0
O=C(c1ccc(Cl)cc1[N+](=O)[O-])N1CCOCC1	-1	1	-4	-2	0
Cc1ccccc1C(=O)N/C(=C/c1ccc(-c2cccnc2Cl)o1)C(=O)NCCCN1CCN(C)CC1	0	4	39*	-6	-1
CC(c1ccccc1)n1c(S(=O)(=O)O)nc2ccccc21 (stereo not drawn)	/	-1	-4	16	-6
CC1=NN(C(N)=S)C(=O)C1N=Nc1c(C)n(C)n(-c2ccccc2)c1=O (stereo not drawn)	0	-11	31*	-7	1
Cc1cc(C(=O)N/N=C/C=C/c2ccc(Br)cc2)n[nH]1	0	0	42*	/	-1
COc1ccccc1/C=N/NC1=NCCCCC1	-1	-2	18	/	-4
O=S(=O)(Nc1nc2ccccc2nc1NCc1ccco1)c1ccc(F)cc1	/	12	34*	-5	0
COc1cccc(C(=O)Nc2ccc3c(c2)C(=O)N(C)C[C@H](OC)[C@@H](C)CN(C(C)=O)[C@@H](C)CO3)c1	0	/	/	/	/
Cn1cncc1C#Cc1ccc2cc(C(C)(C)O)oc(=O)c2c1	0	14	31*	9	-1
O=C1c2ccccc2NC(c2ccccc2F)N1NS(=O)(=O)c1ccccc1 (stereo not drawn)	2	13	3	3	1
COc1cc(C=NN2CCN(C3c4ccccc4-c4ccccc43)CC2)cc(OC)c1O	/	/	/	-7	/
CC(C)(C)C(=O)CSc1ncccn1	-1	2	5	-8	1
O=[N+]([O-])c1ccc(O)c(C2=NNC(c3ccccc3F)C2)c1 (stereo not drawn)	0	8	36*	14	-2
Cc1cc(=O)[nH]c(N/N=C/c2ccc(Br)s2)n1	1	-4	42*	/	-4
N#CCOC(=O)/C=C/c1ccc2c(c1)OCO2	/	13	38*	-1	-2
Cc1ccc(-c2cc(C(=O)NCc3ccco3)c3ccccc3n2)s1	0	113*	24	/	-5
O=C(c1ccc(=O)oc1)N1CCN(C(c2ccccc2)c2ccccc2)CC1	4	9	39*	14	-3
SMILES	Mtb BioA inh	Mtb FBA inh	GDH-TPI counter	Mtb hypoxia rep	FadD28 binding
S=c1[nH]ncn1/N=C/c1ccc(N2CCOCC2)cc1	-2	1	28	/	-1
CN(C)c1ccc(/C=N/NC(=O)c2ccccc2Cl)cc1	1	2	26	/	2
Cc1occc1C(=O)NC(C)C1CCCO1 (stereo not drawn)	-1	33*	-6	4	-1
C[C@@H]1CCCCO[C@@H](CN(C)Cc2ccc(C(=O)O)cc2)[C@@H](C)CN([C@@H](C)CO)C(=O)c2cc(NC(=O)Nc3ccc(F)cc3)ccc2O1	2	/	/	/	/
C[C@H](CO)N1C[C@H](C)[C@@H](CN(C)C)Oc2ccc(NC(=O)Cc3cn(C)c4ccccc34)cc2CC1=O	5	/	/	/	/
COc1ccc(-c2nnc(Nc3nc4c(OC)cccc4s3)o2)c(OC)c1	-1	60*	69*	-6	2
O=c1[nH]c(N/N=C/c2ccccc2Br)nnc1-c1ccccc1	/	0	39*	/	-5
C[N+](C)(C)c1ccc(/C=N/Nc2nc(Cl)c(C#N)c(Cl)c2Cl)cc1	/	-5	38*	/	-1
COc1ccc(CN(C)C[C@@H]2Oc3c(NC(=O)Nc4ccc5c(c4)OCO5)cccc3C(=O)N([C@H](C)CO)C[C@@H]2C)cc1	0	/	/	/	/
COc1ccc(CC(=O)N2CCN(C(=O)Cc3ccc(OC)cc3)CC2)cc1	1	4	1	/	-2
Cc1ccc(N/N=C(\C#N)C(N)=S)c(C)c1	/	2	11	/	2
CC(=O)N1CC=C2C(C#N)=C(N)C(C#N)(C#N)[C@H](c3ccoc3)[C@H]2C1	-3	13	12	1	1
c1ccc2nc(-c3nc4ccccc4[nH]3)ccc2c1	0	23	36*	16	2
COC(=O)C1=CN(CCCN2CCCC2=O)C=C(C(=O)OC)C1c1cccs1	5	21	7	8	-1
COCCn1c(=NC(=O)c2ccc(S(=O)(=O)N3CCOCC3)cc2)sc2cc(S(N)(=O)=O)ccc21	0	0	33*	6	-8
Cc1ccc(C)c(-n2c(=O)c(C#N)cc3c(=O)n4ccccc4nc32)c1	/	133*	4	-11	-1
O=C(CCCN1C(=O)/C(=C\c2ccco2)SC1=S)Nc1ccc(O)cc1C(=O)O	0	6	10	/	40*
CCCOC(=O)c1c(N)n(Cc2cccs2)c2nc3ccccc3nc12	2	173*	11	5	-11
CCNC(=O)[C@H]1[C@H](CO)[C@H]2Cn3c(ccc(-c4cccnc4)c3=O)[C@H]2N1Cc1ccc2c(c1)OCO2	18	/	/	/	/
CCCn1nnc(NC(=S)NC(=O)c2ccc(-c3ccc(Br)cc3)o2)n1	/	4	35*	0	-1
CO[C@H]1CN(C)C(=O)c2cc(NS(C)(=O)=O)ccc2OC[C@@H](C)N(C)C[C@H]1C	-3	/	/	/	/
COc1ccc(C(=O)NN=Cc2c(C)[nH]c(=O)[nH]c2=O)cc1	/	/	/	3	/
CCCCCCCCCCCCCCC[C@@H](O)[C@@H](N)CO	-1	-2	8	/	48*
